Only some compounds are listed: those with a hit (about 14% of all), similar ones and a draw of the others.
HCV inhibitor – blocks hepatitis C virus. AID 651820. Potency, µM (highest dose often 41.8 µM), inactives show at the top dose activity change, negative = inhibition, hits mostly inhibitors. 340,000 tested, 3.4% active. Huh7.5.1 HCVcc-Cre infection, luciferase reporter, 44 h; further: potency means the concentration at half of the fitted maximal effect
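A cell-based infection assay in which seeded cells (1,000 per well) receive test compound after 4 h, are inoculated with HCVcc-Cre at approximately 0.5 moi, and are incubated 44 h before luminescence detection.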
Lassa entry inh – inhibitors of Lassa virus binding or cell entry; Lassa virus pseudotype entry inhibition, cell reporter; Potency, µM (titrated, usually from 37.9 µM), for the others: at the top dose activity change, negative = inhibition, actives largely listed as inhibitors; 300,000 tested, 1.2% active; calls by dose curve; tested in HEK293 cells; further: potency means the concentration at half of the fitted maximal effect; nearly all actives have a fitted effect of over 50% in size
Pf growth 48h – inhibits P. falciparum growth in the first generation, 48 h; P. falciparum luciferase growth in erythrocytes, 48 h; Potency, µM (top dose mostly 28.7 µM), without a hit: top-dose activity change, negative = inhibition, usual class: inhibitors; 310,000 tested, 5.9% active; further: potency means the concentration at half of the fitted maximal effect
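Growth was read as firefly luciferase luminescence after a 48 h, 37 C, 5% CO2 exposure of compounds to reporter-bearing P. falciparum cultures (0.1% parasitemia, 2% hematocrit final) in Albumax-supplemented RPMI 1640.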
Pf growth 96h – inhibits malaria parasite growth, 96 h | AID 504834 | 320,000 tested, 6.9% active | Potency, µM (highest dose often 28.7 µM), for inactives: at the top dose activity change, negative = inhibition, actives largely listed as inhibitors | P. falciparum luciferase reporter growth, 96 h; further: potency means the concentration at half of the fitted maximal effect
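Erythrocytes infected with luciferase-expressing P. falciparum were dispensed at 2% hematocrit and 0.05% parasitemia (final), then incubated with compounds 96 hours at 37 C in 5% CO2. Luminescence after detection reagent addition reported growth.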
MARV entry inh – inhibitors of Marburg virus binding or cell entry; Potency, µM (doses to about 37.8 µM), for inactives: at the highest dose activity change, negative = inhibition, actives largely listed as inhibitors; Marburg virus pseudotyped entry inhibition, cell reporter; AID 540276; 300,000 tested, 1.8% active; calls by dose curve; tested in HEK293 cells; further: potency means the concentration at half of the fitted maximal effect
HCMV antiviral – blocks human cytomegalovirus replication; HFF cells, HCMV-luciferase reporter, 72 h; hits give low values; activity change, negative = inhibition, % at 57.5 µM; 410,000 tested, 4.5% active; in the data active means activity change below about -60%; inconclusive means no clear call, values can overlap the other calls; inactive means above about -39%
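Inhibition of viral replication was scored as loss of reporter luminescence in HFFs infected with HCMV-luciferase (MOI 1 PFU/cell) for 72 h; compounds tested at 2 doses, normalized to buffer and Salinomycin controls.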
* hit, by the source's call; ? = inconclusive; / = no result shown; [ ] = another dose, or the depositor's remark. Unless noted, the call rests on the fitted dose curve; in most records, active means well fitted inhibition curve with a large enough effect; inconclusive means small, poorly fitted or top-dose-only effect, or another doubt; inactive means no such curve, though single readings can be large or run the other way. On the % scale 0 is the no-effect control and ±100 the full control effect.

SMILES	HCV inhibitor	Lassa entry inh	Pf growth 48h	Pf growth 96h	MARV entry inh	HCMV antiviral
COCc1cc(C)nc2sc3c(c12)NC(c1ccc(O)cc1)N(c1ccc(OC)cc1)C3=O (centres undefined)	/	?	/	/	?	-21
C=CCC(=O)NC1CC(C)(C)Cc2c1cnn2-c1ccc(C)cc1 (centres undefined)	1%	/	-7%	?	/	21
CCCCOC(=O)/C(C#N)=C/c1ccc(-c2ccc(Br)cc2)o1	/	-1%[46.1 µM]	/	/	/	6
C/C(=N\Nc1nncc2ccccc12)c1ccc(C(C)(C)C)cc1	2.5µM*	?	10%	?	?	/
CCNc1nc(NCC)nc(N/N=C/c2ccc(N(C)C)cc2)n1	8%	-11%	13µM*	?	?	-33
CCn1cc(C(=O)O)c(=O)c2cc(F)c(N3CCN(C(=S)Nc4ccc(OC)cc4)CC3)cc21	-1%	4%	?	?	20%[46.1 µM]	-28
Nc1c2c(nc3sc4c(c13)CCCCC4)CCCC2	22µM*	?	?	18%	?	-71*
Cc1cccc(NC(=O)c2cc(-c3cc(C)ccc3O)n[nH]2)c1	9%	?	?	?	?	71
Cc1ccc(OCCCn2ccnc2)c([N+](=O)[O-])c1	19%	?	-7%	6.6µM*	11%	-22
CCCC(=O)N1CCCC1(C)C(=O)NCCc1ccccn1 (centres undefined)	/	/	/	/	/	-16
CC1(C)CC(=O)C2=C(C1)NC(SCC(=O)Nc1ccccc1)=C(C#N)C2c1ccco1 (centres undefined)	-11%	?	?	/	14µM*	?
Cc1ccc(C(=O)NC(C)c2ccc(-n3ccnc3)cc2)o1 (centres undefined)	23%	18%	0%	-3%	-8%[46.1 µM]	-3
Cc1cc(C)c(O)c(-c2n[nH]c3c2C(c2cccc(O)c2)N(Cc2ccco2)C3=O)c1 (centres undefined)	11µM*	/	-21%	-18%	/	-28
COC(=O)[C@@]1(Cc2ccc(F)cc2)[C@H]2c3cc(C(=O)N(C)C)n(Cc4ccsc4Br)c3C[C@H]2CN1C(=O)c1ccccc1	/	/	/	/	/	5
O=NN(CCCl)C(=O)NC1CCCCC1	/	/	-9%	4%	/	/
Cc1cc2c(cc1C)CSC(c1ccccc1O)SC2	?	-23%	-21%	/	?	?
COc1ccc2c(c1)c1c(c(=O)n(CCc3ccccc3)c(=O)n1Cc1cccc(Cl)c1)n2C	/	13%[46.1 µM]	/	/	/	4
CN(CC(=O)NCC(c1ccco1)N1CCCCC1)S(=O)(=O)c1ccc(Cl)cc1 (centres undefined)	-16%	13%	8.3µM*	?	-26%	?
O=C(Nc1ccccc1)Nc1ccc2c(c1)CCC2	-25%	/	73%	4%	/	55
CC(C)C(=O)Nc1ccc(C(=O)Nc2ccc(S(=O)(=O)N3CCOCC3)cc2)cc1	-18%	/	?	260%	/	/
Nc1ncnc(N)c1NC(=O)c1cc(Cl)c(OCc2ccccc2)c(Cl)c1	/	/	/	/	/	-18
COc1cc([C@@H]2CC=C(C(=O)O)[C@H](c3ccccc3)N2S(=O)(=O)c2ccc(C)cc2)cc(OC)c1OC	16%	/	3.3µM*	8.3µM*	/	-4
Cc1onc(NC(=O)CSCC(=O)O)c1Br	5%	-15%[46.1 µM]	25%	0%	7%[46.1 µM]	-73*
COc1cc(Nc2ncc3c(C)nc(-c4cccc(Oc5ccccc5)c4)n3n2)cc(OC)c1OC	/	3.1µM*	/	/	/	/
CCOC(=O)c1cccc(NC(=O)c2ccc3nc(Cc4ccccc4)oc3c2)c1	/	-24%[46.1 µM]	/	/	/	-39
CCOC(=O)N1CCC(NC(=O)c2ccc3c(c2)N=C(CC)c2ccccc2S3)CC1	10µM*	/	?	?	/	?
